Laboratory results reported in PubChem BioAssay (EPA / NIEHS).
Records with an inconclusive call do not appear. Activity calls are given as the source filed them. The calls were made as follows, unless noted: active = hit-call score of the fitted dose curve at least 0.9, where 1 is the maximum; inconclusive = response in the unintended direction; inactive = score below 0.9.

Key:
[1] = CCTE_Harrill_HTTr_Viability_DMEM_6hr: (Pilot) CCTE's 6-hour Cell Viability Assessment for the High-Throughput Transcriptomics (HTTr) Platform, in MCF-7 cells cultured in DMEM + 10% fetal bovine serum, Harrill Lab (AID 2283973; active = hit-call score of the fitted dose curve at least 0.9, where 1 is the maximum; inactive = score below 0.9)
Summary of the method: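 MCF-7 cells in DMEM + 10% FBS, eight-point dilution series, 6 h exposure. Membrane integrity by propidium iodide exclusion with high-content imaging; bidirectional fit versus DMSO.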

[2] = CCTE_Harrill_HTTr_Viability_DMEM_12hr: (Pilot) CCTE's 12-hour Cell Viability Assessment for the High-Throughput Transcriptomics (HTTr) Platform, in MCF-7 cells cultured in DMEM + 10% fetal bovine serum, Harrill Lab (AID 2283974; active = hit-call score of the fitted dose curve at least 0.9, where 1 is the maximum; inactive = score below 0.9)
Summary of the method: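 MCF-7 cells in DMEM + 10% FBS exposed 12 h to an eight-point dilution series; membrane integrity scored by propidium iodide exclusion with high-content imaging, bidirectional fitting versus DMSO.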

[3] = CCTE_Harrill_HTTr_Viability_DMEM_24hr: (Pilot) CCTE's 24-hour Cell Viability Assessment for the High-Throughput Transcriptomics (HTTr) Platform, in MCF-7 cells cultured in DMEM + 10% fetal bovine serum, Harrill Lab (AID 2283975; active = hit-call score of the fitted dose curve at least 0.9, where 1 is the maximum; inactive = score below 0.9)
Summary of the method: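 MCF-7 cells in DMEM with 10% FBS exposed for 24 hours to an eight-point dilution series. Membrane integrity by propidium iodide exclusion with high content imaging; bidirectional fit against DMSO.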

[4] = CCTE_Harrill_HTTr_Viability_PRF_DMEM_6hr: (Pilot) CCTE's 6-hour Cell Viability Assessment for the High-Throughput Transcriptomics (HTTr) Platform, in MCF-7 cells cultured phenol red-free DMEM + 10% charcoal-stripped fetal bovine serum, Harrill Lab (AID 2283976; active = hit-call score of the fitted dose curve at least 0.9, where 1 is the maximum; inactive = score below 0.9)
Summary of the method: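 MCF-7 cells in phenol red-free DMEM with 10% charcoal-stripped FBS exposed 6 hours to an eight-point dilution series. Propidium iodide exclusion imaged; curves fitted bidirectionally against DMSO.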

[5] = CCTE_Harrill_HTTr_Viability_PRF_DMEM_12hr: (Pilot) CCTE's 12-hour Cell Viability Assessment for the High-Throughput Transcriptomics (HTTr) Platform, in MCF-7 cells cultured in phenol red-free DMEM + 10% charcoal-stripped fetal bovine serum, Harrill Lab (AID 2283977; active = hit-call score of the fitted dose curve at least 0.9, where 1 is the maximum; inactive = score below 0.9)
Summary of the method: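 MCF-7 cells in phenol red-free DMEM with 10% charcoal-stripped FBS exposed 12 hours to an eight-point dilution series. Viability assessed by high-content imaging of propidium iodide exclusion; bidirectional fit versus DMSO.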

[6] = CCTE_Harrill_HTTr_Viability_PRF_DMEM_24hr: (Pilot) CCTE's 24-hour Cell Viability Assessment for the High-Throughput Transcriptomics (HTTr) Platform, in MCF-7 cells cultured in phenol red-free DMEM + 10% charcoal-stripped fetal bovine serum, Harrill Lab (AID 2283980; active = hit-call score of the fitted dose curve at least 0.9, where 1 is the maximum; inactive = score below 0.9)
Summary of the method: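 MCF-7 cells in phenol red-free DMEM with 10% charcoal-stripped FBS, eight-point dilution series, 24 h exposure. Membrane integrity by propidium iodide exclusion with high content imaging; bidirectional fit vs DMSO.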

[7] = CCTE_Harrill_HTTr_Apoptosis_DMEM_6hr: (Pilot) CCTE's 6-hour Apoptosis Assessment for the High-Throughput Transcriptomics (HTTr) Platform, in MCF-7 cells cultured in DMEM + 10% fetal bovine serum, Harrill Lab (AID 2283981; active = hit-call score of the fitted dose curve at least 0.9, where 1 is the maximum; inactive = score below 0.9)
Summary of the method: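 Caspase-3/7 activation read by high content imaging with CellEvent Caspase 3/7 Green in MCF-7 cells (DMEM + 10% FBS), 6 h after dosing; eight-point dilution series. Bidirectional fitting relative to DMSO baseline.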

[8] = CCTE_Harrill_HTTr_Apoptosis_DMEM_12hr: (Pilot) CCTE's 12-hour Apoptosis Assessment for the High-Throughput Transcriptomics (HTTr) Platform, in MCF-7 cells cultured in DMEM + 10% fetal bovine serum, Harrill Lab (AID 2283982; active = hit-call score of the fitted dose curve at least 0.9, where 1 is the maximum; inactive = score below 0.9)
Summary of the method: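 MCF-7 cells in DMEM + 10% FBS, exposed 12 h to an eight-point dilution series; caspase-3/7 activation imaged with CellEvent Green. Bidirectional fit versus DMSO.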

[9] = CCTE_Harrill_HTTr_Apoptosis_DMEM_24hr: (Pilot) CCTE's 24-hour Apoptosis Assessment for the High-Throughput Transcriptomics (HTTr) Platform, in MCF-7 cells cultured in DMEM + 10% fetal bovine serum, Harrill Lab (AID 2283983; active = hit-call score of the fitted dose curve at least 0.9, where 1 is the maximum; inactive = score below 0.9)
Summary of the method: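 MCF-7 cells in DMEM + 10% FBS, eight-point dilution series, 24 h exposure. Caspase-3/7 activation imaged by high-content imaging with CellEvent Caspase 3/7 Green. Bidirectional curve fitting against DMSO baseline.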

[10] = CCTE_Harrill_HTTr_Apoptosis_PRF_DMEM_6hr: (Pilot) CCTE's 6-hour Apoptosis Assessment for the High-Throughput Transcriptomics (HTTr) Platform, in MCF-7 cells cultured phenol red-free DMEM + 10% charcoal-stripped fetal bovine serum, Harrill Lab (AID 2283984; active = hit-call score of the fitted dose curve at least 0.9, where 1 is the maximum; inactive = score below 0.9)
Summary of the method: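 MCF-7 cells in phenol red-free DMEM + 10% charcoal-stripped FBS, eight-point dilution series, 6 h exposure. Caspase-3/7 activation imaged by high-content imaging with CellEvent Caspase 3/7 Green; bidirectional fit versus DMSO baseline.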

[11] = CCTE_Harrill_HTTr_Apoptosis_PRF_DMEM_12hr: (Pilot) CCTE's 12-hour Apoptosis Assessment for the High-Throughput Transcriptomics (HTTr) Platform, in MCF-7 cells cultured in phenol red-free DMEM + 10% charcoal-stripped fetal bovine serum, Harrill Lab (AID 2283985; active = hit-call score of the fitted dose curve at least 0.9, where 1 is the maximum; inactive = score below 0.9)
Summary of the method: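 MCF-7 cells in phenol red-free DMEM with 10% charcoal-stripped FBS, eight-point dilution series, 12 h exposure. Caspase-3/7 activation imaged by high content imaging with CellEvent Green reagent; bidirectional fit vs DMSO.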

[12] = CCTE_Harrill_HTTr_Apoptosis_PRF_DMEM_24hr: (Pilot) CCTE's 24-hour Apoptosis Assessment for the High-Throughput Transcriptomics (HTTr) Platform, in MCF-7 cells cultured in phenol red-free DMEM + 10% charcoal-stripped fetal bovine serum, Harrill Lab (AID 2283986; active = hit-call score of the fitted dose curve at least 0.9, where 1 is the maximum; inactive = score below 0.9)
Summary of the method: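 MCF-7 cells in phenol red-free DMEM with 10% charcoal-stripped FBS, exposed 24 h across an eight-point dilution series. Caspase-3/7 activation imaged with CellEvent Green by high content imaging; bidirectional fitting against DMSO.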

DIO1 (gene 1733) = assay: CCTE_GLTED_hDIO1: CCTE's human Deiodinase 1 (DIO1) Inhibition Assay, Great Lakes Toxicology and Ecology Division (GLTED) Lab (AID 2283987);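 also: isolated human DIO1 enzyme in a cell-free setup rather than cells; enzyme activity read as free iodide liberated from substrate via Sandell-Kolthoff colorimetry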
Summary of the method: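 Steps: human DIO1 enzyme plus test chemical, 3 h incubation; free iodide then quantified in a second Sandell-Kolthoff step by absorbance. DMSO served as negative control and baseline.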

[13] = TOX21_TRB_BLA_Antagonist_Followup_viability: Viability Assessment in the Tox21 Thyroid Hormone Receptor beta Antagonism Beta-lactamase (BLA) Follow-Up Assay (AID 2283961)
Summary of the method: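 Viability read as CellTiter-Glo ATP luminescence (loss of signal = cytotoxicity) in the same plates as the TRβ-bla readout. TRβ-LBD/GAL4 UAS-bla HEK293T cells were exposed to compounds, 11 concentrations in triplicate, for 18 h at 37C/5% CO2.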

THRB (gene 7068) [14] = molecular target: THRB (gene 7068) (UniProt P10828); assay: TOX21_TRB_COA_Antagonist_Followup_ratio: Tox21 Thyroid Hormone Receptor beta Antagonism through Coactivator Recruitment Follow-Up Assay, Ratio (AID 2283967)
THRB (gene 7068), sequence (P10828 whole entry, looked up, the tested form may be a part): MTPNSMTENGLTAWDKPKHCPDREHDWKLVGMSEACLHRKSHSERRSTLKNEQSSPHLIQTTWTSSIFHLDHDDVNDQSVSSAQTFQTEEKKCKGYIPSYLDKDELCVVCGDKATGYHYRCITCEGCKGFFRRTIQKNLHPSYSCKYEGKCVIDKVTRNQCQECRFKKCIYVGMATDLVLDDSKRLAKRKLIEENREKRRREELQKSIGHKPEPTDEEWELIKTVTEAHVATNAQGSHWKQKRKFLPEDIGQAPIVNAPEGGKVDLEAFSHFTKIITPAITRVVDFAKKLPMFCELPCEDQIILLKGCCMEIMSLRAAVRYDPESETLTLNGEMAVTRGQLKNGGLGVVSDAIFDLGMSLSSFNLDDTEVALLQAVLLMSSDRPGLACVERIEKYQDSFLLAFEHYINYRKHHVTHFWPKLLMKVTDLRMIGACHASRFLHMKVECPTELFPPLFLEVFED
Summary of the method: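 Cell-free TR-FRET: GST-TRb LBD (5.0 nM) with fluorescein-SRC-2 peptide (200 nM) and Tb anti-GST antibody (2 nM), 0.10% BSA. 520:495 nm emission ratio normalized to DMSO (0%) and T3 (100%).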

[15] = molecular target: Retinoic acid receptor RXR-alpha (Homo sapiens) (UniProt P19793); assay: TOX21_TR_RXR_BLA_Antagonist_Followup_ratio: Tox21 Thyroid Hormone Receptor beta Retinoid X Receptor alpha (RXRa) Antagonism Beta-lactamase (BLA) Follow-Up Assay, Ratio (AID 2283972)
Retinoic acid receptor RXR-alpha (Homo sapiens), sequence (P19793 whole entry, looked up, the tested form may be a part): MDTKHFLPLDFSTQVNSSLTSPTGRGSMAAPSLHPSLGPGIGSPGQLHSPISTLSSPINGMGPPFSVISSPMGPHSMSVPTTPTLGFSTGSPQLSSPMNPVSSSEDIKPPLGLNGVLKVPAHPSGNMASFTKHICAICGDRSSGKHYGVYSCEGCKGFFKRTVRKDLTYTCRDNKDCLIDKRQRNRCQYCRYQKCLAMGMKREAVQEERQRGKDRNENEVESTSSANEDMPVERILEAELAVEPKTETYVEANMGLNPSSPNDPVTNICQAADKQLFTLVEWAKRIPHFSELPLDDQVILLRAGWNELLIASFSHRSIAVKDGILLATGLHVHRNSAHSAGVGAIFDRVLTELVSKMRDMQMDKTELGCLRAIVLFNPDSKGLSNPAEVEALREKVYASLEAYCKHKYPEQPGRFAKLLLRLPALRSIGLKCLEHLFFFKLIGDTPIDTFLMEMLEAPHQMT
Summary of the method: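 Beta-lactamase reporter readout as cleaved/uncleaved substrate ratio (460:530 nm) after 2 h substrate loading at room temperature. GAL4-RXRa bla HEK293T cells were exposed 16 h at 37C to 11-point compound series; loss of signal scored against DMSO baseline.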

[16] = TOX21_TR_RXR_BLA_Antagonist_Followup_viability: Viability Assessment in the Tox21 Thyroid Hormone Receptor beta Retinoid X Receptor alpha (RXRa) Antagonism Beta-lactamase (BLA) Follow-Up Assay (AID 2283979)
Summary of the method: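 RXRa-bla HEK293T cells (2,500/well, phenol red-free DMEM, 2% charcoal-stripped FBS) were attached 5 h, then exposed to compounds at 11 concentrations in triplicate for 16 h at 37C. Viability measured by CellTiter-Glo ATP luminescence, bidirectional fitting versus DMSO.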

THRB (gene 7068) [17] = molecular target: THRB (gene 7068) (UniProt P10828); assay: TOX21_TRB_COA_Agonist_Followup_ratio: Tox21 Thyroid Hormone Receptor beta Agonism through Coactivator Recruitment Follow-Up Assay, Ratio (AID 2283963; active = hit-call score of the fitted dose curve at least 0.9, where 1 is the maximum; inactive = score below 0.9)
Summary of the method: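 GST-TRb LBD 5.0 nM + 0.10% BSA + cpd; add fluorescein-SRC-2 200 nM / Tb anti-GST Ab 2 nM; TR-FRET ex 340, em 520:495; norm DMSO 0%, T3 100%.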

[18] = molecular target: Retinoic acid receptor RXR-alpha (Homo sapiens) (UniProt P19793); assay: TOX21_TR_RXR_BLA_Agonist_Followup_ratio: Tox21 Thyroid Hormone Receptor beta Retinoid X Receptor alpha (RXRa) Agonism Beta-lactamase (BLA) Follow-Up Assay, Ratio (AID 2283968)
Summary of the method: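 HEK293T RXRa-bla, qHTS; cpd 11-pt conc. in triplicate, 16 h 37C/5% CO2; CCF4-AM 2 h RT; ratio 460:530 nm; agonist direction vs DMSO; 9-cis retinoic acid as positive control.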

[19] = TOX21_TR_RXR_BLA_Agonist_Followup_viability: Viability Assessment in the Tox21 Thyroid Hormone Receptor beta Retinoid X Receptor alpha (RXRa) Agonism Beta-lactamase (BLA) Follow-Up Assay (AID 2283970)
Summary of the method: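 Cells: HEK293T RXRa-UAS-bla, 2,500/well; medium phenol red-free DMEM + 2% charcoal-stripped FBS; 16h, 37C/5% CO2; qHTS concentration series. Read: CellTiter-Glo luminescence (ATP); bidirectional fit, DMSO = baseline.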

CS(=O)(=O)NC(=O)c1cc(Oc2ccc(C(F)(F)F)cc2Cl)ccc1[N+](=O)[O-]
outcome [1]: inactive
outcome [2]: inactive
outcome [3]: inactive
outcome [4]: inactive
outcome [5]: inactive
outcome [6]: inactive
outcome [7]: inactive
outcome [8]: inactive
outcome [9]: inactive
outcome [10]: inactive
outcome [11]: inactive
outcome [12]: inactive

CCCCCCCCn1sccc1=O
AC50 (DIO1 (gene 1733)): 54 µM (active)

CO[C@@H]1[C@H](OC(=O)NC(=O)CCl)CC[C@]2(CO2)[C@H]1[C@@]1(C)O[C@@H]1CC=C(C)C
AC50 (DIO1 (gene 1733)): 17.8 µM (active)

CN(C)c1ccc(C(=O)c2ccc(N(C)C)cc2)cc1
outcome [13]: inactive
outcome (THRB (gene 7068) [14]): inactive
outcome [15]: inactive
outcome [16]: inactive

COC(=O)Nc1nc2ccccc2[nH]1
outcome [13]: inactive
outcome (THRB (gene 7068) [14]): inactive
outcome [15]: inactive
outcome [16]: inactive

CN(C)[C@@H]1C(=O)C(C(N)=O)=C(O)[C@@]2(O)C(=O)C3=C(O)c4c(O)cccc4[C@@](C)(O)[C@H]3C[C@@H]12
AC50 (DIO1 (gene 1733)): 56.9 µM (active)

Cc1ccc(N)cc1
outcome (THRB (gene 7068) [17]): inactive
outcome [18]: inactive
outcome [19]: inactive

COP(=S)(OC)SCN1C(=O)c2ccccc2C1=O
AC50 (DIO1 (gene 1733)): 50.9 µM (active)

Clc1ccc(Cl)c(Cl)c1
outcome (THRB (gene 7068) [17]): inactive
outcome [18]: inactive
outcome [19]: inactive

Oc1ccc2ccc3cccc4ccc1c2c34
AC50 (DIO1 (gene 1733)): 100 µM (active)
